Our source for the activity, activity change, negative = inhibition and Potency values is PubChem BioAssay (NCATS).

Results filed as inconclusive are left out. Calls of active or inactive are those of the source. Unless noted, calls follow the shape of the dose curve; as a rule, active = well fitted curve in the direction sought with a large enough effect; inconclusive = small, poorly fitted or top-dose-only effect, or another doubt; inactive = no such curve, though single readings can be large; an effect the other way counts as inactive or inconclusive.

Experiment [1] has as its target Catechol O-methyltransferase (Homo sapiens) (UniProt P21964). As to the kind of experiment: Confirmatory Screen for Target Class Profiling of Small Molecule Inhibitors of Methyltransferases (AID 1745852; calls by dose curve; also: potency is read from the fitted curve at half-maximal effect; as to activity change, negative = inhibition: % is scaled to controls: 0 for no effect and ±100 for the full control effect). The note with it: MTase-Glo luminescence, SAH detection, recombinant enzyme; measured here: COMT max response; stronger effect = lower value.
The target of experiment [2] is Guanidinoacetate N-methyltransferase (Homo sapiens) (UniProt Q14353). The experiment is described as above. As to conditions: MTase-Glo luminescence, SAH detection, recombinant enzyme; activity change, negative = inhibition: at 57.3 µM (top of the series) unless noted; series mostly up to 57.3 µM.
Experiment [3] deals with Nicotinamide N-methyltransferase (Homo sapiens) (UniProt P40261). Described as above. The note with it: MTase-Glo luminescence, SAH detection, recombinant enzyme; measured here: NNMT max response; stronger effect = lower value.
Experiment [4] deals with Phenylethanolamine N-methyltransferase (Homo sapiens) (UniProt P11086). The experiment is described as above. As to conditions: MTase-Glo luminescence, SAH detection, recombinant enzyme; measured here: PNMT max response; stronger effect = lower value.
For experiment [5], the target named is Glutathione peroxidase 1 (Homo sapiens) (UniProt P07203). In words: Primary qHTS Assay for Inhibitors of Recombinant Selenoprotein Glutathione Peroxidase 1 (GPX1) (AID 1845191). Also: nearly all actives have a fitted effect of over 65% in size. As to conditions: recombinant GPX1, GR-coupled NADPH fluorescence, 15 min; series mostly up to 48.8 µM. The method in brief: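 GPX1 10 nM, GR 100 nM, GSH 1 mM, NADPH 0.5 mM, CHP 0.5 mM (final). 30-min cpd preincubation, RT. Ex340/Em450 read t=0, t=15 min.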

In experiment [6] the target is Phospholipid hydroperoxide glutathione peroxidase GPX4 (Homo sapiens) (UniProt P36969). In words: Primary qHTS Assay for Inhibitors of Recombinant Selenoprotein Glutathione Peroxidase 4 (GPX4) (AID 1845192). Also: nearly all actives have a fitted effect of over 65% in size. Also: potency is read from the fitted curve at half-maximal effect. As to activity change, negative = inhibition: % is scaled to controls: 0 for no effect and ±100 for the full control effect. The note with it: recombinant GPX4, GR-coupled NADPH fluorescence, 15 min; series mostly up to 50 µM. The method, boiled down: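 qHTS, GR-coupled: GPX4 200 nM + cpd 30 min RT → GSH 1 mM, NADPH 0.5 mM, GR 100 nM → CHP 0.5 mM start; fluor 340/450 at t0 and t15 min; no-enzyme wells as control.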
(In general: Quantitative high-throughput screening tests each substance at several concentrations.)

A short description of experiment [7]: Primary fluorescence-based thiol-reactive (MSTI) qHTS assay for identification of artifact compounds. (AID 1845221). Also: nearly all actives have a fitted effect of over 65% in size. Also: potency is read from the fitted curve at half-maximal effect. As to conditions: MSTI thiol-reactivity probe, 1 h; series mostly up to 53.8 µM. The method, boiled down: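 MSTI probe at 4 uM final in 2% DMSO/PBS pH 7.4; compounds, 1 h at room temperature in dark. Fluorescence Ex/Em 525/598 nm, normalised to Acetyl-MSTI and MSTI, fitted to 4-parameter Hill.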

For experiment [8], the system named is Nanoluciferase (engineered Oplophorus gracilirostris luciferase). In words: Primary Nanoluciferase (NLuc) qHTS assay for identification of artifact compounds. (AID 1845222). The note with it: NLuc-conditioned medium, Nano-Glo luminescence, 5 min; series mostly up to 54.1 µM. The method, boiled down: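 Luminescence read-out of secreted NLuc in S16 cell conditioned medium (1:55); compounds tested with 15 min RT preincubation, then Nano-Glo substrate 1:100, 5 min. % inhibition vs no-enzyme and DMSO controls, 4-parameter Hill fit.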

The target in experiment [9] is Luciferin 4-monooxygenase (Photinus pyralis) (UniProt P08659). As to the kind of experiment: Primary firefly luciferase (FLuc) qHTS assay for identification of artifact compounds. (AID 1845220). Also: nearly all actives have a fitted effect of over 60% in size.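 As to activity change, negative = inhibition: plate controls were DMSO vehicle for no effect and no enzyme for full effect.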 The note with it: purified firefly luciferase, luminescence, 5 min; series mostly up to 54.1 µM. The method in brief:
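qHTS, 15 min compound preincubation with substrate (10 uM luciferin, 10 uM ATP) at RT, then 10 nM FLuc; 5 min; luminescence; % inhibition vs no-enzyme/DMSO controls, 4-parameter Hill fit.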

A short description of experiment [10]: Primary redox qHTS assay for identification of artifact compounds. (AID 1845223). Also: potency is read from the fitted curve at half-maximal effect. As to conditions: Amplex Red/HRP redox cycling with DTT, fluorescence; series mostly up to 53.8 µM. The method, boiled down:
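Redox-cycling detection via DTT (250 uM final) oxidation coupled to Amplex Red (25 uM)/HRP (250 mU/mL) in HBSS. 15 min preincubation plus 30 min after DTT, room temperature. Ex/Em 525/598 nm; 4-parameter Hill fit against DMSO and 10 uM DA3003.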

Chain of Catechol O-methyltransferase (Homo sapiens) (P21964 whole entry, looked up): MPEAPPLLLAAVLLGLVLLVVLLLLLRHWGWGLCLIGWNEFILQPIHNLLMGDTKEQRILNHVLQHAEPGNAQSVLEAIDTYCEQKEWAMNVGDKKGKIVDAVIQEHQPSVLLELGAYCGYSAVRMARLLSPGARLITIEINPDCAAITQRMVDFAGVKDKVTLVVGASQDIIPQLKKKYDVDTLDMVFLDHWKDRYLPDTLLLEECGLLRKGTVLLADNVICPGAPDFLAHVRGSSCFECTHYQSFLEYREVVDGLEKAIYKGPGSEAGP
Chain of Phospholipid hydroperoxide glutathione peroxidase GPX4 (Homo sapiens) (P36969 whole entry, looked up): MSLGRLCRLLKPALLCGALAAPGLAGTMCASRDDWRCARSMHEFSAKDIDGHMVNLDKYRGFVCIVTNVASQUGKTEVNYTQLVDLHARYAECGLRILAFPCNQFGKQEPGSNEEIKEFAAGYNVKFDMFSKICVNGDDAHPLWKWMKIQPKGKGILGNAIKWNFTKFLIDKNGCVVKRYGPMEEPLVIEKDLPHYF
Chain of Phenylethanolamine N-methyltransferase (Homo sapiens) (P11086 whole entry, looked up): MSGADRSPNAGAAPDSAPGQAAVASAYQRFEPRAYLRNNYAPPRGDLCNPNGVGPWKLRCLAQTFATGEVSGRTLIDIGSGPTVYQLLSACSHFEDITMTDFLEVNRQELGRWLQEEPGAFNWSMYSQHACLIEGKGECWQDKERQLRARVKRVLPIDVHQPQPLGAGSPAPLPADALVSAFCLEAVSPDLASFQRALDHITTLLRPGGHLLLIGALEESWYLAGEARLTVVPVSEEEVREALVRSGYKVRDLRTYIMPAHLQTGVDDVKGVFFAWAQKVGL
Chain of Glutathione peroxidase 1 (Homo sapiens) (P07203 whole entry, looked up): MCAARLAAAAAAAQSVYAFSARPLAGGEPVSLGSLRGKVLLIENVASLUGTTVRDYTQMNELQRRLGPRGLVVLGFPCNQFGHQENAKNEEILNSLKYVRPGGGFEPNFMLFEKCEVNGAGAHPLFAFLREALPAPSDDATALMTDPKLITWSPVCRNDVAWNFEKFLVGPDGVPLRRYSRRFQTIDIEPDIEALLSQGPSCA
Chain of Nicotinamide N-methyltransferase (Homo sapiens) (P40261 whole entry, looked up): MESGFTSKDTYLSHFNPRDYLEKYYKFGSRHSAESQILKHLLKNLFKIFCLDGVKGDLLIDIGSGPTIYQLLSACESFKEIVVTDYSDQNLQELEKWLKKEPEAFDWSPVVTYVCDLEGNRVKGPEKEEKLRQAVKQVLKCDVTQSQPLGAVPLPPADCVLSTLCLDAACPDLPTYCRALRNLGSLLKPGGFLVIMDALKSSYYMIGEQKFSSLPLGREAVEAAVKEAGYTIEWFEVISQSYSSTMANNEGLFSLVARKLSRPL

As for `C=C1C(=O)OC[C@@H]1C/C=C(\C)CC1CC(C)C(=O)O1` (stereo partly drawn), the activity in [1] is -80%; in experiment [3], 0.776%; in experiment [4], 0.671%. Moreover, the activity change, negative = inhibition in experiment [2] was -0.246%. The Potency result in [5], in experiment [6] and in experiment [8] was “inactive” each time. Moreover, in experiment [7], the Potency was 8.44 µM (active).

As to `C/C=C(/C)C(=O)O[C@H]1C=C(CO)C(=O)[C@H](OC(=O)/C(C)=C/CO)[C@H]1C(C)C`, the activity in experiment [1] is -55.6%; in experiment [3], -3.04%; in experiment [4], -1.6%. Besides, the activity change, negative = inhibition in experiment [2] was -5.13%. Besides, the Potency result in [5], in experiment [6], in [9], in [8] and in experiment [10] was “inactive” in each case.

Consider `CC1(C)CCC(C)(C)c2cc(C#Cc3ccc(C(=O)O)cc3)ccc21`, for which the activity was -0.825% in experiment [1], -63% in [3] and -5.22% in experiment [4]. The activity change, negative = inhibition in [2] turned out to be 0%. Moreover, the Potency result in experiment [5], in experiment [6], in experiment [7], in experiment [8] and in experiment [10] was “inactive” throughout.

Regarding `CC1=C(C(=O)OC2CCCCC2)C(c2ccc([N+](=O)[O-])cc2)C2=C(CC(C)(C)CC2=O)N1` (stereo not drawn), the activity in experiment [1] is -30.3%; in [3], -8.48%; in experiment [4], -64.1%. Further, in [2], the Potency is 19.2 µM (active). The Potency entry in experiment [5], in experiment [6] and in experiment [7] was “inactive” each time.

Take `O=S(=O)(Nc1cc(Cl)c(Oc2cnc3ccccc3c2)c(Cl)c1)c1ccc(Cl)cc1Cl`: the activity in experiment [1] is -8.48%; in experiment [3], -47.5%; in experiment [4], -24%. In addition, in experiment [2], the Potency is 34.1 µM (active). The Potency result in [5], in [6], in experiment [9], in experiment [7] and in [10] was “inactive” throughout.

`C=C1C(=O)O[C@@H]2/C=C(\CO)CC/C=C(/C=O)C[C@@H](O)[C@@H]12`: the values for the activity in [1], in experiment [3] and in experiment [4] were -63.7%, -2.02% and -2.71%, respectively. Further, the activity change, negative = inhibition in [2] is -8.49%. In addition, the Potency entry in experiment [5], in [6], in [9], in experiment [8] and in [10] was “inactive” each time.

As for `C/C(=N\N=C(N)N)c1cc(NC(=O)CCCCCCCCC(=O)Nc2cc(/C(C)=N/N=C(N)N)cc(/C(C)=N/N=C(N)N)c2)cc(/C(C)=N/N=C(N)N)c1`, the figures for the activity in [1], in [3] and in experiment [4] were -85.9%, -74.6% and -75.4%, respectively. In experiment [2], the Potency is 27.1 µM (active). In addition, the Potency entry in experiment [5], in experiment [6], in [7] and in [8] was “inactive” each time.

As to `O=C1Cc2c([nH]c3ccc(Br)cc23)-c2ncccc2N1`, the activity is -8.4% in [1], -15.4% in experiment [3] and -7.69% in [4]. Further, the activity change, negative = inhibition in [2] is -5.35%. In addition, the Potency entry in experiment [5], in [6], in [9] and in experiment [10] was “inactive” throughout.

In the case of `Cc1cc2c(N3CCCC3)nc(N3CCCC3)nc2n1C`, the activity in experiment [1] was -23.9%; in experiment [3], -27.1%; in experiment [4], -17.6%. Further, the Potency was 24.1 µM (active) in [2] and 0.844 µM (active) in experiment [10]. The Potency result in experiment [5], in experiment [6] and in experiment [8] was “inactive” each time.

`Cc1[nH]c2ccccc2c1CCNCc1ccc(/C=C/C(=O)NO)cc1`: the values for the activity in [1], in [3] and in experiment [4] were 16.3%, -6% and -2.09%, respectively. Moreover, in experiment [2], the activity change, negative = inhibition is -2.13%. The Potency entry in experiment [5], in experiment [6], in experiment [9], in experiment [8] and in experiment [10] was “inactive” each time.

For the molecule `CC#C[C@@H](CC(=O)O)c1ccc(OCc2cccc(-c3ccc(C(F)(F)F)cc3)c2)cc1`, the activity in experiment [1] is -11.2%; in [3], -23.8%; in experiment [4], 3.83%. Moreover, the Potency entry in experiment [2], in experiment [5], in experiment [7], in experiment [8] and in experiment [10] was “inactive” throughout. The Potency in experiment [6] was 5.7 µM (active).
